Rows were chosen to be rich in hits. Some 3.6% of all compounds tested hit in one or more screens of this group.
TGFb SMAD3 inh = blocks TGF-b signaling | HepG2 CAGA-GFP TGF-b/SMAD3 reporter, GFP fluorescence, 18 h; TGF-beta stimulated, 500 pg/mL final | Potency, µM (series often up to 46.1 µM), without a hit: at the top dose activity, negative = inhibition, usual class: inhibitors | actives 1.2% (n = 410,000) | AID 588855; further: on the % scale 0 is the no-effect control and ±100 the full control effect; nearly all actives have a fitted effect of over 65% in size
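GFP signal (ex488/em500-530) from TGF-beta-stimulated HEPG2 CAGA-GFP cells, 500 pg/mL final, 18 h at 37 degrees C in DMEM plus 1% FBS, normalized to unstimulated and DMSO-stimulated controls.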
HepG2 viability = counter-screen for TGF-b inhibitors: cytotoxicity in HepG2 cells. AID 588856. actives 0.76% (n = 410,000). Potency, µM (doses to about 46.1 µM), without a hit: at the highest dose activity change, negative = cytotoxicity, hits mostly cytotoxic. HepG2 CAGA-GFP viability, ATP luminescence, 18 h
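CellTiter-Glo luminescence gave cytotoxicity after 18 hours at 37 degrees C. The cells were HepG2 CAGA-GFP in 1% FBS DMEM, stimulated with 500 pg/mL TGF-beta after compound addition. %Activity was normalised to no-cell wells (complete cell-killing) and DMSO (no toxicity), and curves were fitted and classified.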
Nrf2 activator = Nrf2 pathway activation. AREc32 ARE-luciferase reporter (MCF7-derived line), luminescence, 24 h. actives 0.31% (n = 410,000). Potency, µM (doses to about 46.1 µM), for inactives: at the top dose activation, hits mostly activators; further: % of control where 0% means no effect; nearly all actives have a fitted effect of over 65% in size
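Each well held 1000 AREc32 cells, which were incubated with compound for 24 hr at 37 deg C after overnight attachment, and ARE reporter activity was quantified by firefly luciferase luminescence.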
Nrf2 block = inhibitors of Nrf2 signaling. A549 ARE-Fluc reporter, luciferase luminescence, 18-24 h. Potency, µM (top dose mostly 46 µM), for inactives: top-dose activity change, negative = inhibition, hits mostly inhibitors. actives 2.1% (n = 360,000). AID 504444; further: on the % scale 0 is the no-effect control and ±100 the full control effect; nearly all actives have a fitted effect of over 60% in size
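Nrf2 function is reported as luminescence of an ARE-controlled luciferase in A549 cells. Compounds were tested at several concentrations, and a CellTiter-Fluor read on the same wells flagged cytotoxicity.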
A549 tox-1 = kills or reduces viability of A549 cells in Nrf2 counter-screen; A549 ARE-Fluc cells, CellTiter-Fluor viability, 18-24 h; Potency, µM (doses to about 46 µM), without a hit: at the highest dose activity change, negative = cytotoxicity, usual class: inhibitors; actives 0.16% (n = 390,000); further: on the % scale 0 is the no-effect control and ±100 the full control effect
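A549 ARE_Fluc cells in 5% FBS OPTI-MEM were exposed to compounds in concentration-response for 18-24 h at 37 deg C. Viability was read by CellTiter-Fluor fluorescence (Ex 405/Em 525) after 30 min, before the luciferase read.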
FLuc enzyme inh = firefly luciferase inhibition, Nrf2 hit validation; Potency, µM (top dose mostly 57.5 µM), inactives show at the top dose activity change, negative = inhibition, actives largely listed as inhibitors; shares compounds with Nrf2 block; AID 720522; purified firefly luciferase, luminescence inhibition; actives 4% (n = 1,400); further: on the % scale 0 is the no-effect control and ±100 the full control effect; nearly all actives have a fitted effect of over 65% in size
Target sequence (P08659 whole entry, looked up): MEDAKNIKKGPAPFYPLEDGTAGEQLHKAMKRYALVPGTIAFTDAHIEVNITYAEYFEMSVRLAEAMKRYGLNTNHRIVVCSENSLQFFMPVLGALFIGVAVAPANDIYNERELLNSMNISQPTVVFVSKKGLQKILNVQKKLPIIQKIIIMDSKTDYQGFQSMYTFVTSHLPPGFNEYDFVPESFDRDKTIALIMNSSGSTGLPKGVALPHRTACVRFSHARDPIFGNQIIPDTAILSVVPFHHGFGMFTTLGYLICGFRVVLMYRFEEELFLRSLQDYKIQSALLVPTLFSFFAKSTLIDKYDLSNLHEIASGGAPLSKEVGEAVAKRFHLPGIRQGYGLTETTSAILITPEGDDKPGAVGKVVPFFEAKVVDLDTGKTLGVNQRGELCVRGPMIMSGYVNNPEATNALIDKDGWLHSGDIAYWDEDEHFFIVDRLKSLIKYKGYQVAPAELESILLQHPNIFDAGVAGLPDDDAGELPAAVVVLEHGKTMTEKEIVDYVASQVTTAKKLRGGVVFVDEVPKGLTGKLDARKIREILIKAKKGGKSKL
A549 tox-2 = A549 cytotoxicity, Nrf2 inhibitor counterscreen. shares compounds with Nrf2 block. A549 ARE-Fluc cells, cytotoxicity counterscreen. Potency, µM (doses to about 46.1 µM), without a hit: at the top dose activity change, negative = cytotoxicity, usual class: inhibitors. actives 2% (n = 1,400). AID 720523;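 further: cells exposed to compounds for 18 to 24 hours; on the % scale 0 is the no-effect control and ±100 the full control effect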
Nrf2 ARE inh = confirmation of Nrf2 inhibitors in A549 ARE reporter cells. actives 74% (n = 1,400). shares compounds with Nrf2 block. A549 ARE-firefly luciferase reporter, luminescence. Potency, µM (highest dose often 46.1 µM), inactives show top-dose activity change, negative = inhibition, actives largely listed as inhibitors; further: on the % scale 0 is the no-effect control and ±100 the full control effect; nearly all actives have a fitted effect of over 65% in size
* = called active by the depositor; ? = inconclusive; nt = no result shown; [ ] = dose if it differs, or a comment. The call rests on the fitted dose curve; in most records, active means well fitted curve in the direction sought with a large enough effect; inconclusive means small, poorly fitted or top-dose-only effect, or another doubt; inactive means no such curve, though single readings can be large; an effect the other way counts as inactive or inconclusive. Potency means the concentration at half of the fitted maximal effect.

SMILES	TGFb SMAD3 inh	HepG2 viability	Nrf2 activator	Nrf2 block	A549 tox-1	FLuc enzyme inh	A549 tox-2	Nrf2 ARE inh
CC(C)(C)c1cc(CCC(=O)NNC(=S)NC(=O)c2ccccc2)cc(C(C)(C)C)c1O	-23%	-26%	-1%	2.9µM*	?	1%	-9%	15µM*
Cc1onc(-c2ccccc2)c1C(=O)NC(=S)NNC(=O)c1ccccc1O	-26%	-14%	0%	?	-9%	nt	nt	nt
Cc1nc([N+](=O)[O-])cn1CC(=O)c1ccc2c(c1)OCCO2	3%	-9%	nt	nt	nt	nt	nt	nt
CC(c1ccco1)N(Cc1ccco1)C(=O)Nc1ccccc1 (centres undefined)	-11%	-7%	-1%	8%	-1%	nt	nt	nt
Cc1ccc(-n2c(-c3ccc(Br)cc3)c[n+]3c2CCc2ccc4cccnc4c2-3)cc1	3.2µM*	8.9µM*	6%	2.9µM*	-22%	-10%	?	5.8µM*
CC[N+](C)(C)c1ccc(/C=C/c2ccncc2)cc1	35%	-16%	nt	nt	nt	nt	nt	nt
Cc1[nH]n(-c2ccccc2)c(=O)c1/C=N/NC(=O)c1cccc([N+](=O)[O-])c1	?	-67%	0%	-17%	-8%	nt	nt	nt
CC(=O)C1(O)Cc2c(O)c3c(c(O)c2C(OC2CC(N)C(O)C(C)O2)C1)C(=O)c1c(O)cccc1C3=O (centres undefined)	1.6µM*	-105%	nt	nt	nt	-28%	?	0.46µM*
Cc1cc(/C=C\c2ccc3cc(N(C)C)ccc3[n+]2C)c(C)n1-c1ccccc1	?	-25%	-1%	1.2µM*	5.8µM*	?	7.3µM*	1.3µM*
COc1cc2c(NC3CCN(C(C)C)CC3)nc(N3CCCN(C)CC3)nc2cc1OCCOCCN(C)C	14µM*	-32%	nt	nt	nt	1%	-37%	6.5µM*
NC(=O)NC(=O)COC(=O)/C=C/c1cccc(Br)c1	-1%	5%	0%	19%	10%	nt	nt	nt
CCc1ccc(NC(=O)C2CCN(S(=O)(=O)c3cccs3)CC2)cc1	-10%	-33%	5%	3.7µM*	-26%	-4%	-8%	9.2µM*
c1ccc2c(c1)OCC(CNc1ncnc3sccc13)O2 (centres undefined)	-24%	-42%	6%	1.5µM*	-5%	-23%	-4%	1.2µM*
CN(C)c1ccc(CNc2ncnc3sccc23)cc1	-8%	-3%	7%	4.6µM*	-5%	-3%	-27%	12µM*
COc1ccc(C(=O)NN(C)c2nc(-c3ccccc3)nnc2C(F)(F)F)cc1	15%	0%	2%	-5%	-7%	nt	nt	nt
Fc1ccccc1CNc1ncnc2sccc12	1%	-3%	3%	4.1µM*	-22%	1%	-5%	5.2µM*
CCC(C)(C)c1ccc(OCCCC[n+]2cccc(C)c2)c(C(C)(C)CC)c1	10µM*	-196%	-2%	8.2µM*	?	-5%	?	6.5µM*
O=S(=O)(c1ccccc1Cl)N1CCCC1c1nc(-c2ccc(Cl)cc2)no1 (centres undefined)	-7%	-12%	2%	5.8µM*	-15%	-8%	10%	13µM*
CCn1c(SCC(=O)Nc2cccc(OC)c2)nc2ccccc2c1=O	-5%	-9%	6%	8.2µM*	-10%	-4%	0%	38%
COc1cc(NC(=O)c2cccs2)ccc1NC(=O)Cc1ccccc1	6%	-1%	0%	?	-3%	nt	nt	nt
O=C(/C=C/c1ccco1)N1CCc2ccccc21	?	-63%	?	?	0%	nt	nt	nt
Cc1ccc2oc(C(F)(F)C(F)F)cc(=O)c2c1	-7%	-7%	-2%	8%	4%	nt	nt	nt
Cc1ccc(-c2c[n+]3c(n2-c2ccccc2)CCC3)cc1	-26%	-30%	2%	6.5µM*	-10%	2%	-5%	13µM*
CCCCNC(=S)NNC(=O)c1csc2ccccc12	-24%	-11%	0%	?	-6%[1.84 µM]	nt	nt	nt
Cc1ccc2cc(C)c(SCC(=O)Nc3ccc(S(=O)(=O)N4CCCC4)cc3)nc2c1	1%	-3%	0%	-19%	7%	nt	nt	nt
SMILES	TGFb SMAD3 inh	HepG2 viability	Nrf2 activator	Nrf2 block	A549 tox-1	FLuc enzyme inh	A549 tox-2	Nrf2 ARE inh
Cn1c(=O)cc(SCC(=O)NCCCN2CCN(c3ccccc3F)CC2)c2ccccc21	5%	-48%	3%	-9%	0%	nt	nt	nt
CCn1c2ccccc2c2cc(NC(=O)c3cc(OC)cc(OC)c3)ccc21	?	12%	3%	?	-18%	nt	nt	nt
Cc1nc2ccc(NS(=O)(=O)c3ccc(F)c(C)c3)cc2[nH]1	-18%	-18%	-1%	8.2µM*	-2%	-1%	-3%	5.8µM*
COc1ccccc1CNc1ncnc2sccc12	8%	8%	5%	3.3µM*	-2%	-13%	-9%	4.1µM*
COc1ccc2ccc3cccc[n+]3c2c1	-3%	0%	4%	4.6µM*	-12%	-2%	-14%	23µM*
Cc1ccc(NC(=O)CCC(=O)NNS(=O)(=O)c2ccccc2)c(C)c1	0%	-4%	0%	?	-8%	nt	nt	nt
COC(=O)[C@@]12CCCCN1[C@H](c1ccc(-c3ccc(F)cc3)c(OC)c1)[C@@H]1C(=O)N(C)C(=O)[C@@H]12	?	-25%	1%	?	-17%	nt	nt	nt
COc1ccc(-c2cc(C(=O)NCCN3CCOCC3)c3ccccc3n2)cc1OC	-27%	-24%	0%	0%	-6%	nt	nt	nt
CN(C)c1cc[n+](CC(=O)Nc2ccc(Cl)c([N+](=O)[O-])c2)cc1	-5%	-9%	0%	4.6µM*	-3%	0%	-5%	8.2µM*
Cc1ccc(-c2n[nH]c3c2CCC3)cc1	-15%	-13%	2%	-11%	3%	nt	nt	nt
Cc1cccc2sc(N(Cc3cccnc3)C(=O)CCOc3ccccc3)nc12	?	-31%	6%	nt	18%	nt	nt	nt
O=[N+]([O-])c1cccc(-c2cc3cccc[n+]3cc2-c2cccc([N+](=O)[O-])c2)c1	4%	-5%	-1%	19%	-6%	nt	nt	nt

Bioassay records (PubChem)
